From the supplement of paper PMC8699584
Values joined by “and” are separate entries in the source; they are usually repeats but may differ in a detail not shown here. Equal values may be shown once. Where a name gives a salt, the structure may show the parent alone. ± gives the standard deviation of the averaged measurements.

Tests used:
Molm13 = assay: cell viability relative to DMSO control (bortezomib = 0%); higher = less growth inhibition; details: 10 nM; 72 h
Outline: (§1)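 Using 384-well plates, a set of 679 approved and investigational compounds was tested once at 10 nM against acute myeloid leukemia cells (1000 cells per well in 50 µL) over 72 h, with the whole screen done in duplicate. Viability readout relied on CellTiter-Glo luminescence measured on an EnVision reader. For each plate, linear regression mapped values between positive-control-treated cells at 0% and DMSO-treated cells at 100%.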

Mv4-11 = assay: as above; details: 10 nM; 72 h
Outline: as §1

SMILES	cell viability (Molm13)	cell viability (Mv4-11)
Cc1cnc(-c2cnc(NCCNc3ccc(C#N)cn3)nc2-c2ccc(Cl)cc2Cl)[nH]1	104% and 111%	105% and 110%
COc1cc(C(=O)N2CCC(N3CCN(C)CC3)CC2)ccc1Nc1ncc2c(n1)N(C)c1ccccc1C(=O)N2C	97.52 ± 0.43%	104 ± 5.1%
C=CC(=O)N1CCC[C@@H](n2nc(-c3ccc(Oc4ccccc4)cc3)c3c(N)ncnc32)C1	95.3 ± 9.3%	93.2 ± 4.6%
Nc1nc2cc(-c3ccc4ncc(C(=O)N5CCOCC5)n4c3)ccc2o1	98.5 ± 2.2%	105 ± 16%
COc1ncc(-c2ccc3nccc(-c4ccnnc4)c3c2)cc1NS(=O)(=O)c1ccc(F)cc1F	61.5 ± 19%	76.1 ± 1.9%
Cc1cnc(NC(=O)Nc2cc(Br)c(C)cc2OC[C@@H]2CNCCO2)cn1	101 ± 11%	109 ± 8.1%
COC(=O)[C@]12CCC(C)(C)C[C@H]1[C@H]1C(=O)C=C3[C@@]4(C)C=C(C#N)C(=O)C(C)(C)[C@@H]4CC[C@@]3(C)[C@]1(C)CC2 [Bardoxolone Methyl]	102 ± 6.8%	104 ± 1.1%
Cc1ncc(CCCN(C)C)cc1Nc1ncc2c(n1)-c1ccc(C(F)(F)F)cc1NC(=S)C2	100 ± 2.9%	108 ± 7.1%
O=c1ncn2nc(Sc3ccc(F)cc3F)ccc2c1-c1c(Cl)cccc1Cl	89.6 ± 1.7%	108 ± 6.4%
COC(=O)Nc1nc2cc(C(=O)c3cccs3)ccc2[nH]1 [Nocodazole]	112.8 ± 0.63%	105.5 ± 0.46%
N#CC(C#N)=C(N)/C(C#N)=C/c1cc(O)c(O)c(O)c1	98.1 ± 28%	94.3 ± 15%
CC(C)(C)c1nc(-c2cccc(NS(=O)(=O)c3c(F)cccc3F)c2F)c(-c2ccnc(N)n2)s1	98.4 ± 6.6%	124 ± 2.6%
COc1cc2ncnc(Nc3cccc(Cl)c3F)c2cc1OC(=O)N1CCN(C)C[C@H]1C	110 ± 8.6%	99.9 ± 8.6%
CN1CCN(Cc2ccc(-c3cnc4[nH]cc(-c5ccc6[nH]ccc6c5)c4c3)cc2)CC1	109 ± 33%	121 ± 31%
NCC(=O)Nc1ccc(-n2nc(C(F)(F)F)cc2-c2ccc3c(ccc4ccccc43)c2)cc1	114 ± 8.5%	101 ± 12%
CC(C)(C)n1nc(Cc2cccc3ccccc23)c2c(N)ncnc21	106 ± 29%	106 ± 3%
CNC(=O)c1ccccc1Sc1ccc2c(/C=C/c3ccccn3)n[nH]c2c1 [Axitinib]	120 ± 7%	118 ± 10%
Cn1sc(=O)n(Cc2ccccc2)c1=O	90.9 ± 6.1%	108 ± 21%
CC(C)CCN1c2nc(Nc3cc(F)c(O)c(F)c3)ncc2N(C)C(=O)C1C (stereo not drawn)	100 ± 14%	114 ± 6.3%
Cc1oncc1C(=O)Nc1ccc(C(F)(F)F)cc1 [Leflunomide]	91.3 ± 23%	118 ± 29%

SMILES	cell viability (Molm13)	cell viability (Mv4-11)
CCN1CCN(Cc2ccc(-c3cc4c(N[C@H](C)c5ccccc5)ncnc4[nH]3)cc2)CC1	100 ± 17%	109 ± 18%
CC1(C)CN(C(=O)c2ccc(-c3cccc4nc(NC(=O)C5CC5)nn34)cc2)C1 [Solcitinib]	115 ± 6.5%	114 ± 3.3%
Cc1nc(Nc2ncc(C(=O)Nc3c(C)cccc3Cl)s2)cc(N2CCN(CCO)CC2)n1 [Dasatinib]	111 ± 29%	114 ± 2.2%
O=C(NC(CO)c1ccc(F)c(Cl)c1)c1cc(-c2[nH]ncc2-c2cccc(Cl)c2)c[nH]1 (stereo not drawn)	116 ± 16%	110 ± 7.8%
CC[C@H](CO)Nc1nc(NCc2ccccc2)c2ncn(C(C)C)c2n1 [(R)-Roscovitine]	105 ± 9.1%	103 ± 15%
Cc1ccc2c(Nc3ccc(Cl)cc3)nccc2c1Nc1ncccc1-c1ncnc2nc[nH]c12 [B-Raf inhibitor 1]	98.9 ± 11%	107.5 ± 0.62%
CS(=O)(=O)c1ccc(-c2cnc(N)c(C(=O)Nc3ccccc3)n2)cc1	83.9 ± 3.9%	93.76 ± 0.24%
Oc1cccc(-c2nc(N3CCOCC3)c3oc4ncccc4c3n2)c1	94.1 ± 2.2%	104 ± 8.7%
CCOc1cc(/C=C(\C#N)C(N)=O)cc(CSc2ccccc2)c1O	101 ± 44%	115 ± 15%
CCN(CC)CCNC(=O)c1c(C)[nH]c(/C=C2\C(=O)Nc3ccc(F)cc32)c1C [Sunitinib (malate)]	50.3 ± 5.7%	63.4 ± 1.2%
COc1ccc(-c2oc3c(CC=C(C)C)c(O)cc(O)c3c(=O)c2O)cc1 [Icaritin]	117 ± 8.4%	118 ± 1.5%
O=C1NC(=O)C(c2cnc3ccccn23)=C1c1cn2c3c(cc(F)cc13)CN(C(=O)N1CCCCC1)CC2	125 ± 6.1%	89.9 ± 4.6%
c1ccc2c(-c3cnn4cc(-c5ccc(N6CCNCC6)cc5)cnc34)ccnc2c1	98 ± 20%	112 ± 6.1%
Cc1nc(NC(=O)N2CCC[C@@H]2C(N)=O)sc1-c1ccnc(C(C)(C)C(F)(F)F)c1 [BYL-719(Alpelisib)]	113 ± 6.5%	102 ± 15%
O=C(Nc1ccc(-c2ccnc(Nc3ccc(N4CCOCC4)cc3)n2)cc1)C1CCCN1 (stereo not drawn)	107 ± 16%	95.7 ± 4.2%
NCCNS(=O)(=O)c1cccc2cnccc12 [H-9 (hydrochloride)]	114 ± 24%	111 ± 4.7%
CCS(=O)(=O)c1cccc(-c2cc(C(=O)NC3CCN(C)CC3)c(C)c3[nH]c4ncc(C)cc4c23)c1	75.1 ± 5.3%	90.6 ± 3.5%
COc1cc(OC)c(C=C2C(=O)Nc3ccccc32)c(OC)c1	104 ± 6.9%	100 ± 12%
FC(F)(F)c1ccc(/C=C/c2nc(COc3ccc(CCCCn4ccnn4)cc3)co2)cc1 [Mubritinib (TAK 165)]	107 ± 9%	104 ± 7.6%
Cc1cc(O)c2c(c1)C(=O)c1cccc(O)c1C2=O [Chrysophanic Acid]	93.1 ± 1.7%	108 ± 12%

SMILES	cell viability (Molm13)	cell viability (Mv4-11)
Cc1ccc(F)c(NC(=O)Nc2ccc(-c3cccc4[nH]nc(N)c34)cc2)c1	72.2 ± 9.9%	97.7 ± 10%
CCc1cnn2c(NCc3ccc[n+]([O-])c3)cc(N3CCCC[C@H]3CCO)nc12	93.2 ± 28%	86.6 ± 15%
COc1cc(Nc2ncc(F)c(Nc3ccc4c(n3)NC(=O)C(C)(C)O4)n2)cc(OC)c1OC [R406 free base]	101.7 ± 0.97%	105 ± 1.6%
Oc1ccc(-c2nc(-c3ccc(F)cc3)c(-c3ccncc3)[nH]2)cc1	94% and 105%	104% and 106%
COc1ccc(C2CC(=O)c3c(O)cc(OC4OC(COC5OC(C)C(O)C(O)C5O)C(O)C(O)C4O)cc3O2)cc1OC (stereo not drawn) [Methyl hesperidin]	109 ± 12%	117 ± 20%
Cc1c(C)c2c(c(C)c1O)CC[C@@](C)(CCC[C@H](C)CCC[C@H](C)CCCC(C)C)O2 [Vitamin E]	93.3 ± 1.1%	107 ± 16%
COc1cc2ncnc(Nc3ccc(O)cc3)c2cc1OC [Janex 1]	101 ± 12%	111 ± 5.3%
COc1cc(N2CCOCC2)ccc1Nc1ncc(F)c(Nc2ccccc2NS(C)(=O)=O)n1	98.1 ± 5.6%	111 ± 4.2%
Cn1cc(C2=C(c3cccc(N)c3)C(=O)NC2=O)c2ccccc21	114.2 ± 0.55%	113 ± 3.2%
CC[C@@H]1C(=O)N(C)c2cnc(Nc3ccc(C(=O)N[C@H]4CC[C@H](N5CCN(CC6CC6)CC5)CC4)cc3OC)nc2N1C(C)C [Volasertib (BI 6727)]	104.1 ± 0.8%	117 ± 15%
O=C(NCCO)c1cccc(-c2cc(Nc3ccc(OC(F)(F)F)cc3)ncn2)c1	98.72 ± 0.31%	107 ± 3.3%
CCc1cc2c(=O)c(-c3nc4ccccc4s3)coc2c(CN2CCCCC2)c1O	129 ± 34%	123 ± 5.4%
O=C(NOCC1CC1)c1ccc(F)c(F)c1Nc1ccc(I)cc1Cl	105 ± 1.4%	95.7 ± 9.2%
CC(C)n1nc(-c2cc3cc(O)ccc3[nH]2)c2c(N)ncnc21	103 ± 11%	96.2 ± 30%
COc1cc2nccc(Oc3ccc(NC(=O)C4(C(=O)Nc5ccc(F)cc5)CC4)cc3)c2cc1OC	29.6 ± 16%	44.5 ± 3.8%
CN(C)CCOc1ccc(-c2nc(-c3ccncc3)c(-c3ccc4c(c3)CC/C4=N\O)[nH]2)cc1	103 ± 23%	101 ± 4%
O=C(O)CN1C(=O)c2c(I)c(I)c(I)c(I)c2C1=O	126 ± 38%	107 ± 3.2%
C#Cc1cccc(Nc2ncnc3cc(OCCOC)c(OCCOC)cc23)c1 [Erlotinib hydrochloride]	108 ± 9.8%	121 ± 20%
CCN1CCN(Cc2ccc(C(=O)Nc3ccc(C)c(Oc4ccc5c(c4)CC(=O)N5)c3)cc2C(F)(F)F)CC1	110 ± 13%	114 ± 6.1%
